# PubChem BioAssay (NCATS)
# Inconclusive results are not listed. A call without a number means that no potency is given here. Calls of active or inactive are those of the source. Calls follow the shape of the dose curve; as a rule, active = well fitted inhibition curve with a large enough effect; inconclusive = small, poorly fitted or top-dose-only effect; inactive = flat fitted curve, though single readings scatter.
# How the values were obtained:
# Assay in all cases: qHTS profiling for inhibitors of Plasmodium falciparum proliferation (AID 504749); also: nearly all actives have a fitted effect of over 60% in size
# Settings in all cases: P. falciparum in erythrocytes, SYBR Green DNA, 72 h; series mostly up to 28.7 µM
# DIV14 = test system: DIV14
# In short: (§1)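 Parasite proliferation within erythrocytes, 72 h exposure. Endpoint: SYBR Green I fluorescence after overnight lysis at room temperature. Controls: 0.29 uM artemisinin, DMSO.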
# DIV17 = test system: DIV17
# In short: as §1
# DIV30 = test system: DIV30
# In short: as §1
# Dd2 = test system: Dd2
# In short: as §1
# ECU = test system: ECU
# In short: as §1
# FAB9 = test system: FAB9
# In short: as §1
# GB4 = test system: GB4
# In short: as §1
# HB3 = test system: HB3
# In short: as §1
# ICS = test system: ICS
# In short: as §1
# JCK = test system: JCK
# In short: as §1
# N140 = test system: N140
# In short: as §1
# P93_24 = test system: P93_24
# In short: as §1
# P94_40 = test system: P94_40
# In short: as §1
# PAD = test system: PAD
# In short: as §1
# PC15 = test system: PC15
# In short: as §1
# PC26 = test system: PC26
# In short: as §1
# PC49 = test system: PC49
# In short: as §1
# SC27B = test system: SC27B
# In short: as §1
# TAB109 = test system: TAB109
# In short: as §1
# TAB113 = test system: TAB113
# In short: as §1
# Potency is read from the fitted curve at half-maximal effect.
Compound,Potency (DIV14),Potency (DIV17),Potency (DIV30),Potency (Dd2),Potency (ECU),Potency (FAB9),Potency (GB4),Potency (HB3),Potency (ICS),Potency (JCK),Potency (N140),Potency (P93_24),Potency (P94_40),Potency (PAD),Potency (PC15),Potency (PC26),Potency (PC49),Potency (SC27B),Potency (TAB109),Potency (TAB113)
CCOP(=S)(OCC)Oc1cc(C)nc(C(C)C)n1,inactive,inactive,inactive,inactive,inactive,inactive,inactive,inactive,inactive,inactive,inactive,inactive,inactive,inactive,inactive,inactive,inactive,inactive,inactive,inactive
Oc1cccc2cccnc12,inactive,inactive,inactive,inactive,inactive,inactive,inactive,inactive,inactive,inactive,inactive,inactive,inactive,inactive,inactive,inactive,inactive,inactive,inactive,inactive
O=c1[nH]c2ccccc2n1C1CCN(CCCC(c2ccc(F)cc2)c2ccc(F)cc2)CC1,inactive,inactive,inactive,7.94 µM (active),inactive,inactive,inactive,10 µM (active),14.1 µM (active),inactive,,,inactive,inactive,inactive,,inactive,inactive,inactive,inactive
CCC(C(N)=O)N1CCCC1=O (centres undefined),inactive,inactive,inactive,inactive,inactive,inactive,inactive,inactive,inactive,inactive,inactive,inactive,inactive,inactive,inactive,inactive,inactive,inactive,inactive,inactive
CC[C@@H](CO)NC(=O)[C@@H]1C=C2c3cccc4[nH]cc(c34)C[C@H]2N(C)C1,inactive,inactive,inactive,inactive,inactive,inactive,inactive,inactive,inactive,inactive,inactive,inactive,inactive,inactive,inactive,inactive,inactive,inactive,inactive,inactive
CC(C)CC(N(C)C)C1(c2ccc(Cl)cc2)CCC1 (centres undefined),inactive,inactive,inactive,inactive,inactive,inactive,inactive,inactive,inactive,inactive,inactive,inactive,inactive,inactive,inactive,inactive,inactive,inactive,inactive,inactive
Cn1c(CCCC(=O)O)nc2cc(N(CCCl)CCCl)ccc21,inactive,inactive,inactive,inactive,inactive,inactive,inactive,inactive,,inactive,inactive,inactive,inactive,inactive,inactive,inactive,inactive,inactive,,inactive
O=P1(NCCCl)OCCCN1CCCl (centres undefined),inactive,inactive,inactive,inactive,inactive,inactive,inactive,inactive,inactive,,inactive,inactive,inactive,inactive,inactive,inactive,inactive,inactive,inactive,inactive
CC1OC(C)OC(C)O1 (centres undefined),inactive,inactive,inactive,inactive,inactive,inactive,inactive,inactive,inactive,inactive,inactive,inactive,inactive,inactive,inactive,inactive,inactive,inactive,inactive,inactive
NCC(CC(=O)O)c1ccc(Cl)cc1 (centres undefined),inactive,inactive,inactive,inactive,inactive,inactive,inactive,inactive,inactive,inactive,inactive,inactive,inactive,inactive,inactive,inactive,inactive,inactive,inactive,inactive
CC(=O)[C@H]1CC[C@H]2[C@@H]3CC[C@H]4C[C@H](O)CC[C@]4(C)[C@H]3C(=O)C[C@]12C,inactive,inactive,inactive,inactive,inactive,inactive,inactive,inactive,inactive,inactive,inactive,inactive,inactive,inactive,inactive,inactive,inactive,inactive,inactive,inactive
CC(=O)Nc1cc([As](=O)(O)O)ccc1O,inactive,inactive,inactive,inactive,inactive,inactive,inactive,inactive,inactive,inactive,inactive,inactive,inactive,inactive,inactive,inactive,inactive,inactive,inactive,inactive
Oc1ccccc1-c1ccccc1,inactive,inactive,inactive,inactive,inactive,inactive,inactive,inactive,inactive,inactive,inactive,inactive,inactive,inactive,inactive,inactive,inactive,inactive,inactive,inactive
